According to PubChem BioAssay (NCATS):
Inconclusive results are not listed. Calls of active or inactive are those of the source. Calls come from the whole dose curve; as a rule, active = well fitted curve in the direction sought with a large enough effect; inconclusive = small, poorly fitted or top-dose-only effect, or another doubt; inactive = no such curve, though single readings can be large; an effect the other way counts as inactive or inconclusive.

target: Cytochrome P450 3A4 (Homo sapiens) (UniProt P08684); assay: qHTS Assay for Inhibitors and Substrates of Cytochrome P450 3A4 (AID 884); conditions: recombinant CYP3A4, Luciferin-PPXE luminescence; series mostly up to 57.1 µM; activity change, negative = inhibition: at the top concentration; note: potency is the fitted concentration of half-maximal effect; nearly all actives have a fitted effect of over 50% in size
Sequence (P08684 whole entry, looked up): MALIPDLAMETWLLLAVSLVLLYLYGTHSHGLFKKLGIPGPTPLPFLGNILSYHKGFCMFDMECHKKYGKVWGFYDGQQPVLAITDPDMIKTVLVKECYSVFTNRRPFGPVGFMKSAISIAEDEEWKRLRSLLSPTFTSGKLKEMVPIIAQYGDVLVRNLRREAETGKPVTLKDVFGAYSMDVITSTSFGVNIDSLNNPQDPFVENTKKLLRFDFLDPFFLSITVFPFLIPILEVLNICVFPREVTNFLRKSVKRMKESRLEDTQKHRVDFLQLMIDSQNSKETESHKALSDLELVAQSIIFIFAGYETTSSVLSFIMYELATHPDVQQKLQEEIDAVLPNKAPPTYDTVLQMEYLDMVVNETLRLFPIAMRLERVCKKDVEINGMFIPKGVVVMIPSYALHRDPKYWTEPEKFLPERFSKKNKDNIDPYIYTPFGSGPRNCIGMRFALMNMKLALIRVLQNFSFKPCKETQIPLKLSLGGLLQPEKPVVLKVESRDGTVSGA
How it was run: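 Luminescent readout of luciferin produced by CYP3A4 (20 nM) dealkylation of Luciferin-PPXE, 25 uM (its KM). NADPH-driven reaction ran 60 min at RT after 10 min compound preincubation; data scaled to 57 uM ketoconazole as 100% inhibition.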

Potency, active:
Cc1ccccc1-c1cncnc1NCc1ccccc1 0.316 µM, COc1ccccc1CCn1c(=O)c(-c2cccc(F)c2)nc2cncnc21 3.16 µM, COc1ccc(Oc2ncc3nc(C)c(=O)n(C[C@H]4CCCO4)c3n2)cc1 3.98 µM, CC(=O)NCCNc1ncncc1-c1ccc(N(C)C)cc1 2 µM, Cc1ccccc1-c1nccc(NCc2cccs2)n1 2 µM, Cc1cccc(CNc2cc(-c3c(C)noc3C)ncn2)c1 5.01 µM, COc1cccc(Nc2ncc3nc(C)c(=O)n(C4CC4)c3n2)c1 6.31 µM, CNc1ncnc2ccc(-c3ccccc3CN(C)C)cc12 7.94 µM, c1csc(CNc2ncnc3ccc(-c4ccoc4)cc23)c1 7.94 µM, c1cncc(CNc2ncncc2-c2cccnc2)c1 2 µM

target: Cytochrome P450 3A4 (Homo sapiens) (UniProt P08684); assay: qHTS Assay for Activators of Cytochrome P450 3A4 (AID 885); conditions: recombinant CYP3A4, Luciferin-PPXE luminescence, 60 min; series mostly up to 57.1 µM; activity change, positive = activation: at the top concentration; note: nearly all actives have a fitted effect of over 65% in size
How it was run: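 Using 20nM recombinant human CYP3A4 in potassium phosphate (200mM), substrate Luciferin-PPXE at 25uM, luminescent luciferin detection followed a 60-min RT NADPH reaction; data scaled to 57 uM ketoconazole.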

Activity change, positive = activation, inactive:
CN(C)C(=O)c1ccc(-c2cc(NCc3cccnc3)ncn2)cc1 -82.6%, CN(C)c1ncc2nc(-c3cc(F)cc(F)c3)c(=O)n(CCC#N)c2n1 -36.9%, Fc1ccc(Nc2ncncc2-c2ccccc2C(F)(F)F)cc1 -112%, COc1ccccc1CCn1c(=O)c(-c2cccc(F)c2)nc2cncnc21 -79.3%, COCCn1c(=O)cnc2cnc(Oc3ccc(OC)cc3)nc21 -41.9%, COc1ccc(Oc2ncc3nc(C)c(=O)n(C[C@H]4CCCO4)c3n2)cc1 -91.3%, CCNc1ncc2nc(-c3cccs3)c(=O)n(C)c2n1 -38.7%, COCCNc1nc(-c2ccccc2Cl)nc2ccccc12 -89.4%, COCCNc1ncnc2ccc(-c3cccc(NS(C)(=O)=O)c3)cc12 -67.4%, CC(=O)NCCNc1ncncc1-c1ccc(N(C)C)cc1 -78.8%, COc1ccc(Oc2ncc3nc(-c4ccc(OC)cc4)c(=O)n(C)c3n2)cc1 -54.3%, Cc1ccccc1-c1nccc(NCc2cccs2)n1 -112%, Cc1cccc(CNc2cc(-c3c(C)noc3C)ncn2)c1 -93.5%, CS(=O)(=O)Nc1cccc(-c2ccc3ncnc(NC4CC4)c3c2)c1 -63.7%, COc1ccc(-n2c(=O)cnc3cnc(N(C)C)nc32)cc1 -35.5%, COc1cccc(Nc2ncc3nc(C)c(=O)n(C4CC4)c3n2)c1 -73.8%, COc1ccc2[nH]cc(CCNc3ncnc4ccc(-c5cccnc5)cc34)c2c1 -96.5%, CNc1ncnc2ccc(-c3ccccc3CN(C)C)cc12 -77.8%, c1csc(CNc2ncnc3ccc(-c4ccoc4)cc23)c1 -77.8%, COCCn1c(=O)c(C)nc2cnc(Oc3ccc(OC)cc3)nc21 -88.5%, c1cncc(CNc2ncncc2-c2cccnc2)c1 -98%, COc1cccc(Cn2c(=O)cnc3cncnc32)c1 -52.8%, CCNc1ncc2nc(-c3cn(C)c4ccccc34)c(=O)n(C)c2n1 -48.2%
